Screening results as filed in PubChem.
An excerpt weighted towards active compounds, which were near 2.1% of everything screened.
APP transl inh: APP translation inhibition | 190,000 tested, 0.82% active | SH-SY5Y APP 5'UTR-luciferase reporter, luminescence | inhibition, % at 2 µM | AID 1285;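 active = inhibition above a set limit, derived from the sample mean plus 3 SD, cut at about 45% in these data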
KLF5 inh: inhibitors of KLF5 expression; DLD-1 KLF5 promoter-luciferase reporter, luminescence; inhibition, % at 5 µM; 290,000 tested, 0.23% active; AID 1700;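 active = inhibition above a per-plate limit of that plate's mean compound inhibition plus 3 SD, cut at about 60% in these data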;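 also: 0% = DMSO wells and 100% = LY294002 at 200 µM; higher means less KLF5 promoter-driven luciferase light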
BaF3 parental: parental Ba/F3 viability inhibition as JAK2V617F counter-screen. inhibition, % at 5.6 µM. AID 1486. 220,000 tested, 1.1% active. CellTiter-Glo ATP luminescence;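 active = inhibition above a per-campaign cutoff, the mean inhibition of all tested compounds plus 3 SD, cut at about 27% in these data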;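 also: 0% = DMSO wells and 100% = JAK Inhibitor I control wells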
Ba/F3 V617F tox: reduce viability of Ba/F3 cells dependent on JAK2V617F | Ba/F3 EpoR-JAK2V617F viability, ATP luminescence | inhibition, % at 5.6 µM | 220,000 tested, 1.1% active | AID 1446;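 active = inhibition above the campaign mean plus 3 SD over all tested compounds, cut at about 24% in these data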;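 also: cytokine-independent growth of Ba/F3 cells driven by EpoR plus mutant JAK2; 0% = DMSO-treated cells and 100% = JAK inhibitor I control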
aSyn 5UTR inh: MLPCN primary screen, SNCA 5' untranslated region; alpha-synuclein 5'UTR reporter, inhibitor activity; inhibition, % (tested at 7.5 µM); 300,000 tested, 0.82% active; in the data active = inhibition above about 60%;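 also: H4 neuroglioblastoma cells stably carrying SNCA 5'UTR luciferase fusion; 0% = DMSO wells and 100% = positive control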
IEC-6 tox: counter-screen for KLF5 inhibitors: cytotoxicity in IEC-6 cells; IEC-6 cytotoxicity, luminescence viability; inhibition, % at 5 µM; 290,000 tested, 0.78% active; in the data active = inhibition above about 22%;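 also: 0% = plate median of test compound wells and 100% = cytotoxic reference compound wells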
Active calls of the source: *.

For O=Nc1ccc(O)c2ncccc12 the results were KLF5 inh 10, BaF3 parental 103*, Ba/F3 V617F tox 99*, aSyn 5UTR inh -236 and IEC-6 tox 19.
Screening O/N=C/c1cccc[n+]1CCCCCC[n+]1ccccc1/C=N/O returned KLF5 inh -16, aSyn 5UTR inh -1 and IEC-6 tox -3.
Screening COc1ccc(NC2=CC(=O)CC(c3ccccc3)C2)c(OC)c1 (centres undefined) returned APP transl inh 4, KLF5 inh 38, BaF3 parental 43*, Ba/F3 V617F tox 39*, aSyn 5UTR inh 12 and IEC-6 tox 17.
For Clc1ccccc1N1CCN(Cc2c[nH]c3ccccc23)CC1 the results were aSyn 5UTR inh 64*.
`CCOC(=O)[C@@H]1[C@H]2COc3ccccc3[C@@H]2N2C(=O)N(c3cccc(C)c3)C(=O)[C@]12C` gave KLF5 inh -17, aSyn 5UTR inh 9 and IEC-6 tox 0.
Screening COc1cc(OC)c(C2=NOC(C(=O)NCc3cccnc3)C2)cc1Cl (centres undefined) returned KLF5 inh -3, aSyn 5UTR inh -56 and IEC-6 tox 3.
`Cc1ccc(-c2cn(-c3ccc(OC(F)F)cc3)c3[n+]2CCCCC3)cc1` gave KLF5 inh -7, BaF3 parental 73*, Ba/F3 V617F tox 78*, aSyn 5UTR inh -6 and IEC-6 tox 16.
For CCN(CC)c1ccc2cc(-c3nc4ccccc4[nH]3)c(=O)oc2c1 the results were APP transl inh -185, KLF5 inh -117, BaF3 parental 2, Ba/F3 V617F tox -1, aSyn 5UTR inh 28 and IEC-6 tox 5.
For O=Cc1ccc(Oc2cnccn2)cc1 the results were APP transl inh 76*, KLF5 inh -7, BaF3 parental -2, Ba/F3 V617F tox -2, aSyn 5UTR inh -17 and IEC-6 tox -4.
Screening COc1ccc(N(C(=O)C(C)C)S(=O)(=O)c2ccc3ccccc3c2)cc1 returned KLF5 inh -10, aSyn 5UTR inh -10 and IEC-6 tox -1.
Screening Nc1c(C(=O)c2ccccc2)sc2snc(SCC(=O)c3ccccc3)c12 returned APP transl inh -38, KLF5 inh -30, BaF3 parental 95*, Ba/F3 V617F tox -4, aSyn 5UTR inh -37 and IEC-6 tox 4.
`CN(C)CCN(C(=O)/C=C/c1cccs1)c1nc2c(F)cc(F)cc2s1` gave APP transl inh 8, KLF5 inh 14, BaF3 parental 7, Ba/F3 V617F tox 2, aSyn 5UTR inh 96* and IEC-6 tox -2.
For COc1ccc(C(=O)N2CCN(C(=O)c3cc(OC)c(OC)c(OC)c3)CC2)cc1 the results were APP transl inh -14, KLF5 inh 1, BaF3 parental 5, Ba/F3 V617F tox -3, aSyn 5UTR inh -10 and IEC-6 tox -7.
Screening Cc1cc2nc3ccc(=[N+](C)C)cc-3sc2cc1N returned KLF5 inh 25, BaF3 parental 85*, Ba/F3 V617F tox 68*, aSyn 5UTR inh 91* and IEC-6 tox 16.
For Cc1cc(C(=O)Nc2nc3ccc(Cl)cc3s2)nn1C the results were KLF5 inh -148, BaF3 parental 0, Ba/F3 V617F tox -4, aSyn 5UTR inh -128 and IEC-6 tox -5.
For COCCOC(=O)c1[nH]c2c(c1C)C(=O)CC(c1ccco1)C2 (centres undefined) the results were APP transl inh 96*, KLF5 inh 16, BaF3 parental 77*, Ba/F3 V617F tox 76*, aSyn 5UTR inh 44 and IEC-6 tox 17.
Cc1ccc(C)c(C(=O)COC(=O)c2cc([N+](=O)[O-])ccc2N2CCOCC2)c1 was read as aSyn 5UTR inh 10.
For O=C1/C(=C/c2ccncc2)CCC/C1=C\c1ccncc1 the results were APP transl inh 82*, KLF5 inh 38, BaF3 parental -14, Ba/F3 V617F tox 22, aSyn 5UTR inh -101 and IEC-6 tox 17.
C#CCn1cc[n+](CC(=O)N(C)C)c1 was read as APP transl inh -5, KLF5 inh -31, BaF3 parental 3, Ba/F3 V617F tox -4, aSyn 5UTR inh 0 and IEC-6 tox 2.
O=C(NC1CCCCC1)C(=O)c1c[nH]c2ccccc12 was read as KLF5 inh -192, aSyn 5UTR inh -115 and IEC-6 tox 1.
Screening NS(=O)(=O)c1ccc(N2CCN(CCOc3ccc(Cl)cc3)CC2)nc1 returned KLF5 inh -3, aSyn 5UTR inh 10 and IEC-6 tox 4.
Screening CN(C)c1ccc(CNc2nc3ccccc3s2)cc1 returned KLF5 inh 64*, aSyn 5UTR inh 80* and IEC-6 tox -7.
Screening O=C(Nc1cc(S(=O)(=O)Nc2ccc(Cl)cc2)ccc1N1CCCCC1)c1ccc(F)cc1 returned APP transl inh 0, KLF5 inh -10, BaF3 parental -1, Ba/F3 V617F tox -3, aSyn 5UTR inh -3 and IEC-6 tox 3.
For OC1(c2ccc(Cl)cc2)CCN(Cc2cn[nH]c2-c2ccccc2)CC1 the results were KLF5 inh -6, BaF3 parental -1, Ba/F3 V617F tox 13, aSyn 5UTR inh 70* and IEC-6 tox 14.
`COc1ccccc1CC(=O)N1CCN(c2ccccc2)CC1` gave KLF5 inh -55, aSyn 5UTR inh 10 and IEC-6 tox -2.
Cc1ccnc(NS(=O)(=O)c2ccc(NS(=O)(=O)c3cc(Cl)ccc3Cl)cc2)n1 was read as KLF5 inh -16, aSyn 5UTR inh -27 and IEC-6 tox -1.
COc1ccc(O)c(/C=N/Nc2nc3ccccc3[nH]2)c1 was read as APP transl inh -35, KLF5 inh -95, BaF3 parental 7, Ba/F3 V617F tox 3, aSyn 5UTR inh -81 and IEC-6 tox 11.
`CN(c1ccccc1)c1ccc(/C=C/[N+](=O)[O-])cc1` gave APP transl inh 54*, KLF5 inh -10, BaF3 parental 6, Ba/F3 V617F tox 19, aSyn 5UTR inh -19 and IEC-6 tox 5.
COc1cccc2sc(N(CCCN(C)C)C(=O)c3ccc(S(=O)(=O)N4CCCc5ccccc54)cc3)nc12 was read as KLF5 inh -11, aSyn 5UTR inh 64* and IEC-6 tox -2.
For Cc1cc(C(=O)Nc2cccc(C(=O)O)c2)oc1C the results were APP transl inh 2, KLF5 inh -2, BaF3 parental 5, Ba/F3 V617F tox -3, aSyn 5UTR inh 87* and IEC-6 tox -12.
